# Source: paper PMC6919601, “Identification of Plasmodium dipeptidyl aminopeptidase allosteric inhibitors by high throughput screening” (PLoS ONE, 2019)
# Values joined by “and” are separate entries in the source; they are usually repeats but may differ in a detail not shown here. Equal values may be shown once. Hit rate of the full screen: of about 110,000 compounds, about 230 (0.21%) showed an effect of 50% or more. Only a selection was taken, and strong results are over-represented in it overall.
# Target: DPAP1 (Plasmodium falciparum, UniProt Q8IIJ9)
# Sequence (Q8IIJ9 whole entry, looked up): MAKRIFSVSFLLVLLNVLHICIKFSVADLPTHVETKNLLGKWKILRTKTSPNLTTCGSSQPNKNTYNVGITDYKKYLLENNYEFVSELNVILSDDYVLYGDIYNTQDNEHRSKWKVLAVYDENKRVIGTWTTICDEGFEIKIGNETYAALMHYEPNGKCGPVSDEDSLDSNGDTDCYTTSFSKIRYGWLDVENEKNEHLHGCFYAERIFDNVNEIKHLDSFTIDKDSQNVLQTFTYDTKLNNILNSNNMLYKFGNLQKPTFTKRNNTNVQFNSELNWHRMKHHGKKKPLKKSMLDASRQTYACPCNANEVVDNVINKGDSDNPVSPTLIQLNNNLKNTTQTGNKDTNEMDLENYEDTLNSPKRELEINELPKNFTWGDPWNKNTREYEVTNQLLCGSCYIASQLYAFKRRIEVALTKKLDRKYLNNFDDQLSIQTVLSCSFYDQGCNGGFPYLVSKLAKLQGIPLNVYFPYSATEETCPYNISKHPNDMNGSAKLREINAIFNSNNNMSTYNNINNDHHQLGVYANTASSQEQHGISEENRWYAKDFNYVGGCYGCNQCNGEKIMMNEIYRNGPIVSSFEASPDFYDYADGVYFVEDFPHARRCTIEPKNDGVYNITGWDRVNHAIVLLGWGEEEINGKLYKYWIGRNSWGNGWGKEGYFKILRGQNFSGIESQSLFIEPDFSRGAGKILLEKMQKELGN
# Test: primary screen, percent inhibition; read by cleavage of a fluorogenic dipeptide substrate; higher = more effect of the substance
# Parameters: species or system P. falciparum D10 trophozoite lysates; single well
# Method: HTS was performed in black 384-well plates. The first and last two columns of each plate contained our negative (DMSO) and positive (10 μM JCP410) controls, and the 20 central columns the test compounds at 10 μM. Compounds were first diluted 50-fold into assay buffer (50 mM sodium acetate, 5 mM MgCl2, 10 mM β-mercaptoethanol, and 0.1% CHAPS, pH 5.5) from a 10 mM DMSO stock plates. One microliter of this 200 μM intermediate stock plate was dispensed into the assay plate. […] After 30 min, the reaction was quenched with 20 μL of 0.5 M acetic acid, and the fluorescent intensity measured at 523 nm (λex = 492 nm) using an Analyst HT multimode plate reader (Molecular Devices).
# 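Note: 30 min substrate incubation versus DMSO and 10 µM JCP410 controls.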
row,Structure (SMILES),% Inhibition @ 10 uM
1,COc1ccc(CN(Cc2ccccc2)S(=O)(=O)c2ccc(-n3cnnn3)c(C)c2)cc1,2.08%
2,CCn1c(C(=O)NCc2ccccn2)cc2oc3ccccc3c21,-3.96%
3,O=C1/C(=C/c2ccc(F)cc2)CCC1C1CCCC1 (stereo not shown),23.4%
4,CC(C)n1c(-c2ccccc2)nc2ccccc21,-0.769%
5,CCOc1ccc(-c2cc(C)n3nc(C(=O)NCc4ccco4)cc3n2)cc1,0.221%
6,O=C(c1ccco1)N1CCN(c2nc3ccccc3n3nnnc23)CC1,2.76%
7,N#CC1=C2SCN(CCc3ccccc3)CN2C(=O)CC1c1ccc(F)cc1 (stereo not shown),51.6%
8,CC(Oc1ccc(F)cc1)C(=O)Nc1sc2c(c1C(N)=O)CCC2 (stereo not shown),2.44%
9,CC(C)C(NS(=O)(=O)c1cccs1)C(=O)NCc1ccccc1Cl (stereo not shown),-4.07%
10,Cc1sc2[nH]c(=O)n(-c3ccc(Cl)c(Cl)c3)c(=O)c2c1C,-0.711%
11,CCN(Cc1ccccc1)C(=O)c1cc2cc3cc(OC)ccc3nc2s1,50.3%
12,CCCOc1ccc(C(=O)CCNC(Cc2c[nH]c3ccccc23)C(=O)O)cc1 (stereo not shown),81.9%
13,CCn1ncc(Br)c1C(=O)Nc1ccc(S(=O)(=O)Nc2ccc(OC)cc2)cc1,-4.43%
14,Cc1cc(=O)n2nc(N(C)CC(=O)NCc3ccc4c(c3)OCO4)sc2n1,3%
15,Cc1cc(-c2ccc(C)c(S(=O)(=O)N3CCN(CCOc4ccc(Cl)cc4)CC3)c2)on1,-5.87%
16,CCCCCOc1ccc(C2NC(C(=O)O)CS2)cc1 (stereo not shown),-2.54%
17,CN(CCNC(=O)c1noc2c1COc1ccccc1-2)C1CCCCC1,2.73%
18,O=C(NC1CCCCC1)C1CCCN(S(=O)(=O)N2CCCCC2)C1 (stereo not shown),-4.99%
19,COc1ccccc1S(=O)Cc1ccc(C(=O)NCCc2ccc(Cl)cc2)o1 (stereo not shown),-4.96%
20,COc1cc(C2NCCc3c2[nH]c2ccccc32)ccc1OC(C)C (stereo not shown),1.02%
21,CCN(CC)C1=NC(C(F)(F)F)(C(F)(F)F)N=C(c2ccc(OC)cc2)O1,-3.53%
22,N#Cc1c(C(F)(F)F)cc(-c2cccs2)nc1SCC(=O)O,9.42%
23,Cc1nsc2ccc3ccccc3c12,3.36%

row,Structure (SMILES),% Inhibition @ 10 uM
1,CC(C)(C)n1ncc2c(=O)n(Cc3c(F)cccc3Cl)cnc21,-1.75%
2,CCn1nc(C)c(C(=O)Nc2ccn(Cc3ccccc3)n2)c1C,3.21%
3,COc1ccc(Br)cc1C1CC(=O)N2CN(Cc3ccccc3)CSC2=C1C#N (stereo not shown),60.8%
4,N#CC1=C(N)SC(N)=C(C#N)C1c1ccc(Cl)c(Cl)c1,40.5%
5,COc1ccc(CN2CSC3=C(C#N)C(c4ccc(C)cc4)CC(=O)N3C2)cc1 (stereo not shown),43.8%
6,CCCN(C(=O)c1ccco1)c1nc(-c2cccc(Cl)c2)cs1,11.9%
7,N=C(NOC(=O)C12CC3CC(CC(C3)C1)C2)c1ccc(Cl)cc1,-0.597%
8,Cc1ccc(NC(=O)CN2C(=O)S/C(=C\c3ccccc3O)C2=O)cc1,50.5%
9,CN(Cc1ccco1)C(CNS(=O)(=O)c1ccccc1)c1ccccc1 (stereo not shown),-0.671%
10,NC(=O)C1CCN(C(=O)COCc2cc(-c3ccc4c(c3)OCO4)on2)CC1,-4.1%
11,COc1ccccc1-n1c(CNC(=O)c2cccc(C)c2)nnc1SCC(=O)Nc1nccs1,2.12%
12,O=C(CNS(=O)(=O)c1ccc(Br)s1)N1CC=C(c2ccccc2)CC1,3.27%
13,CCc1nc(S)c(C#N)c(C(F)(F)F)c1C,74.2%
14,CCc1c(O)n(-c2ccccc2)c(=S)[nH]c1=O,0.526%
15,Cc1nn2c3ccccc3nc2c2ccccc12,5.3%
16,Cc1ccc(-c2cc(C(=O)N3CCN(C(=O)c4ccco4)CC3)[nH]n2)c(C)c1,2.62%
17,COc1ccccc1-n1cc(-c2ccccc2)nc1S,58.6%
18,COc1ccc2c(COc3ccc4c(=O)c(-c5ccccc5)coc4c3)cc(=O)oc2c1,-2.91%
19,CCOc1ccc(CC(=O)Nc2sc3c(c2C(N)=O)CCCC3)cc1OCC,-13.5%
20,COc1cc(/C=C2\N=C(c3cc(OC)c(OC)c(OC)c3)OC2=O)cc(OC)c1OC,0.607%
21,Cc1nc(SCC(=O)O)c(C#N)c(C)c1C,72.9%
22,CC1(C)CC2=NC3=C(C(=O)CC(C)(C)C3)C(c3cc(Cl)c(O)c(Cl)c3)C2=C(O)C1 (stereo not shown),13.2%
23,CC(C)Cc1c(C#N)c(N)nc(SCC(=O)c2ccc(-c3ccccc3)cc2)c1C#N,16.2%

row,Structure (SMILES),% Inhibition @ 10 uM
1,Cc1cc(C)c2c(n1)sc1c(=O)oc(C)nc12,-0.13%
2,Cc1cc(C)c2c(=O)n(CC(=O)NCc3ccccc3Cl)sc2n1,83.7%
3,CC(C)Cc1c(C#N)c(SCC(N)=O)nc2c1CCCC2,9.71%
4,COc1ccccc1CNC(=O)[C@H](CCSC)N1Cc2ccccc2C1=O,2.93%
5,N#CC1=C2SCN(CCN3CCOCC3)CN2C(=O)CC1c1ccc(F)cc1 (stereo not shown),49.5%
6,CC(=O)Nc1sc2c(c1C(N)=O)CCCCCC2,2.65%
7,N#Cc1ccc(-c2cccnc2)nc1SCc1ccccc1,61.4%
8,CCn1c(C)cc(/C=C2\NC(=O)N(CC(=O)Nc3ccc(F)cc3)C2=O)c1C,0.528%
9,COCc1cc(C)nc(S)c1C#N,43.7% and 44.2%
10,Cc1ccc(NC(=O)C(C)Oc2ccccc2C)c(C)c1 (stereo not shown),6.79%
11,O=C(Nc1ccccc1)c1nc2ccccc2s1,5.39%
12,CNC(=O)/C(C#N)=C/c1c(Oc2cc(C)ccc2C(C)C)nc2ccccn2c1=O,17%
13,Sc1nnc2c(n1)[nH]c1ccccc12,38%
14,CCOc1cc(-c2c(C)c(C)nc(N)c2C#N)ccc1O,-1.79%
15,Cc1ccc(CNC(=O)c2noc3c2COc2ccccc2-3)cc1,72.8%
16,CCCCCCCc1c(C#N)c(N)nc(S)c1C#N,71.3%
17,CCCCn1c2ccccc2c2nnc(S)nc21,36.5%
18,CC(C)OCCCNC(=O)c1noc2c1COc1ccccc1-2,58.6%
19,Cn1c(=O)c2nc(-c3ccccc3)c(-c3ccccc3)nc2n(C)c1=O,4.03%
20,Cc1ccc(-n2nc(C)c3c(C)c(CCC(=O)NCC4CCCO4)c(C)nc32)cc1 (stereo not shown),0.953%
21,CC(Oc1cccc(Cl)c1)C(=O)Nc1sc2c(c1C(N)=O)CCCCC2 (stereo not shown),61.2%
